# Inconclusive results are not listed. Active and inactive are the calls of the source. The calls were made as follows, unless noted: active = hit-call score of the fitted dose curve at least 0.9, where 1 is the maximum; inconclusive = response in the unintended direction; inactive = score below 0.9.
# Legend:
# [1] = ATG_TCF_b_cat_CIS: Attagene CIS-FACTORIAL HepG2 Assay for human T-Cell-Factor with beta-catenin (TCF/b-cat) (AID 2282965; active = hit-call score of the fitted dose curve at least 0.9, where 1 is the maximum; inactive = score below 0.9); settings: HepG2 TCF/beta-catenin cis-reporter transcription, actives raise or lower the signal
# How it was run: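 HepG2 cells transiently transfected with cis-promoter-driven multiplexed reporter units; reporter mRNA measured 24 h after dosing by RT-PCR, FAM labelling, HpaI digestion and capillary electrophoresis. Bidirectional fitting relative to DMSO baseline.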
# [2] = ATG_TAL_CIS: Attagene CIS-FACTORIAL HepG2 Assay for human TAL Basal Promoter (AID 2282966; active = hit-call score of the fitted dose curve at least 0.9, where 1 is the maximum; inactive = score below 0.9;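 also: background control endpoint measuring basal TAL promoter reporter mRNA not a specific factor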); settings: HepG2 Attagene cis-factorial TAL promoter reporter; actives raise or lower the signal
# How it was run: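 Endogenous transcription-factor activity is sensed in HepG2 cells through transfected cis-promoter reporter constructs. After 24 h dosing, reporter transcripts are quantified by RT-PCR and capillary electrophoresis. Gain or loss of signal is fitted relative to DMSO.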
# [3] = ATG_TGFb_CIS: Attagene CIS-FACTORIAL HepG2 Assay for human Transforming Growth Factor (TGF) (AID 2282967; active = hit-call score of the fitted dose curve at least 0.9, where 1 is the maximum; inactive = score below 0.9); settings: HepG2 Attagene CIS TGFb reporter, mRNA transcription; actives raise or lower the signal
# How it was run: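 Endogenous TGFB1-linked transcription factor activity read as reporter mRNA via RT-PCR and capillary electrophoresis, 24 h after dosing transiently transfected HepG2 cells. Gain or loss of signal fitted relative to DMSO.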
# [4] = biological target: Estrogen receptor (Homo sapiens) (UniProt P03372); experiment: ATG_ERa_TRANS: Attagene TRANS-FACTORIAL HepG2 Assay for human Estrogen Receptor alpha (ERa) (AID 2282970); settings: HepG2 Attagene TRANS ERa GAL4 reporter, mRNA
# How it was run: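 Transfected HepG2 cells carrying GAL4-UAS-driven reporter units were dosed for 24 hours. Total RNA was reverse-transcribed, reporter sequences PCR-amplified, FAM-labelled, HpaI-digested and resolved by capillary electrophoresis. Increases over DMSO control defined activity.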
# [5] = biological target: X-box-binding protein 1 (Homo sapiens) (UniProt P17861); experiment: ATG_Xbp1_CIS: Attagene CIS-FACTORIAL HepG2 Assay for human X-box Binding Protein 1 (XBP1) (AID 2282972; active = hit-call score of the fitted dose curve at least 0.9, where 1 is the maximum; inactive = score below 0.9); settings: HepG2 XBP1 cis-element reporter, Attagene multiplex; actives raise or lower the signal
# How it was run: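 Reporter transcripts were quantified by RT-PCR with fluorescent primer extension and capillary electrophoresis after 24 h chemical exposure. Cells: transiently transfected HepG2 carrying cis-regulated reporter constructs; data fitted bidirectionally relative to DMSO.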
# [6] = ATG_M_19_TRANS: Attagene TRANS-FACTORIAL HepG2 Assay for M19 Transcription Factor (Internal Marker) (AID 2282974); settings: HepG2 Attagene TRANS-FACTORIAL M19 internal marker reporter
# How it was run: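 Measured here: internal-marker reporter transcript from HepG2 cells transfected with MRTUs, harvested at 24 h. cDNA PCR products were 6-FAM labelled by primer extension, cut with HpaI for 2 h at 37 C, and resolved by CE.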
# [7] = ATG_GAL4_TRANS: Attagene TRANS-FACTORIAL HepG2 Assay for GAL4 (Internal Marker) (AID 2282976); settings: HepG2 Attagene TRANS GAL4 internal marker reporter
# How it was run: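 Fluorescence from capillary electrophoresis of labelled RT-PCR products quantifies reporter mRNA induction after 24 h dosing of HepG2 cells carrying transfected GAL4-UAS reporter transcription units. Vehicle DMSO serves as baseline.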
# [8] = biological target: Glucocorticoid receptor (Homo sapiens) (UniProt P04150); experiment: ATG_GR_TRANS: Attagene TRANS-FACTORIAL HepG2 Assay for human Glucocorticoid Receptor (GR) (AID 2282978); settings: HepG2 Attagene TRANS GR reporter, mRNA transcription;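 also: activators score as hits since higher reporter transcript over DMSO is fitted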
# How it was run: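 Measurement of GAL4-UAS-driven reporter mRNA in human HepG2 liver cells 24 h post-dosing, using RT-PCR with fluorescent labelling and capillary electrophoresis; the transfected constructs report exogenous NR-GAL4 chimera activity, fitted upward against DMSO.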
# [9] = biological target: Bile acid receptor (Homo sapiens) (UniProt Q96RI1); experiment: ATG_FXR_TRANS: Attagene TRANS-FACTORIAL HepG2 Assay for Farnesoid X Receptor (FXR) (AID 2282979); settings: HepG2 Attagene TRANS FXR-GAL4 reporter transcription;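 also: hits raise reporter mRNA above DMSO so AC50 marks FXR activation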
# How it was run: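 Chimeric FXR-GAL4 activity in transiently transfected human HepG2 liver cells is scored as induction of reporter mRNA after 24 h of dosing. Detection uses RT-PCR with fluorescent labelling and capillary electrophoresis, with DMSO serving as baseline.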
# [10] = biological target: Oxysterols receptor LXR-beta (Homo sapiens) (UniProt P55055); experiment: ATG_LXRb_TRANS: Attagene TRANS-FACTORIAL HepG2 Assay for human Liver X Receptor beta (LXRb) (AID 2282981); settings: HepG2 Attagene TRANS GAL4-LXRb reporter, mRNA
# How it was run: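 Readout: fluorescent reporter mRNA fragments resolved by capillary electrophoresis after RT-PCR. System: transiently transfected human HepG2, exogenous LXRb-Gal4 chimera driving GAL4-UAS reporter, 24 h dosing. Activity fitted upward against DMSO baseline.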
# [11] = biological target: Transcriptional activator Myb (Homo sapiens) (UniProt P10242); experiment: ATG_Myb_CIS: Attagene CIS-FACTORIAL HepG2 Assay for human Myeloblastosis (Myb) Proto-Oncogene Transcription Factor (AID 2282986; active = hit-call score of the fitted dose curve at least 0.9, where 1 is the maximum; inactive = score below 0.9); settings: HepG2 Attagene CIS-FACTORIAL Myb reporter transcription; actives raise or lower the signal
# How it was run: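 Fluorescence signals from capillary electrophoresis of RT-PCR-amplified reporter cDNA give the read-out. Cells: HepG2 transfected with multiple cis-regulated reporter units. Exposure lasts 24 hours; DMSO defines baseline for gain or loss of signal.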
# [12] = biological target: Oxysterols receptor LXR-alpha (Homo sapiens) (UniProt Q13133); experiment: ATG_LXRa_TRANS: Attagene TRANS-FACTORIAL HepG2 Assay for human Liver X Receptor alpha (LXRa) (AID 2282980); settings: HepG2 Attagene TRANS reporter, LXRa transactivation
# How it was run: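 Transient HepG2 transfectants, 24 h dosing, RT-PCR/CE mRNA reporter quantitation; gain-of-signal vs DMSO.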
# [13] = ATG_M_32_TRANS: Attagene TRANS-FACTORIAL HepG2 Assay for M32 Transcription Factor (Internal Marker) (AID 2282984); settings: HepG2 Attagene TRANS M32 internal marker reporter;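 also: transcript level of a background control reporter unit measured by RT-PCR and capillary electrophoresis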
# How it was run: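 Read-out: fluorescent reporter cDNA fragments resolved by capillary electrophoresis after RT-PCR of total RNA. Transfected HepG2 cells were exposed to chemical for 24 h. Activity scored in the positive direction relative to DMSO.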
# [14] = biological target: Hepatocyte nuclear factor 4-alpha (Homo sapiens) (UniProt P41235); experiment: ATG_HNF4a_TRANS: Attagene TRANS-FACTORIAL HepG2 Assay for human Hepatocyte Nuclear Factor 4 alpha (HNF4a) (AID 2282982); settings: HepG2 HNF4a transactivation reporter, mRNA readout
# How it was run: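 Transient MRTU transfection of HepG2, 24 h dosing. Readout: reporter mRNA via RT-PCR + capillary electrophoresis, fluorescence; activity fit upward relative to DMSO control.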
# [15] = biological target: Nuclear receptor subfamily 4 group A member 2 (Homo sapiens) (UniProt P43354); experiment: ATG_NURR1_TRANS: Attagene TRANS-FACTORIAL HepG2 Assay for human Nuclear Receptor Related Protein 1 (NURR1) (AID 2282985); settings: HepG2 Attagene TRANS reporter, mRNA readout
# How it was run: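 Read-out: reporter mRNA induction by RT-PCR plus capillary electrophoresis with fluorescence detection, after 24 h dosing of transfected HepG2 cells. Exogenous NR-Gal4 chimera activity drives GAL4-UAS reporter; activity fitted upward versus DMSO.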
# [16] = biological target: Steroid hormone receptor ERR1 (Homo sapiens) (UniProt P11474); experiment: ATG_ERRa_TRANS: Attagene TRANS-FACTORIAL HepG2 Assay for human Estrogen-Related Receptor alpha (ERRa) (AID 2282971); settings: HepG2 Attagene TRANS reporter, ERRa transactivation
# How it was run: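 HepG2 cells were transiently transfected with multiple GAL4-UAS reporter units, then dosed with compound for 24 h. Total RNA was reverse-transcribed, reporter cDNA PCR-amplified and fluorescently labelled, and fragments resolved by capillary electrophoresis; induction was compared with DMSO.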
# [17] = biological target: Estrogen-related receptor gamma (Homo sapiens) (UniProt P62508); experiment: ATG_ERRg_TRANS: Attagene TRANS-FACTORIAL HepG2 Assay for human Estrogen-Related Receptor gamma (ERRg) (AID 2282977); settings: HepG2 Attagene TRANS reporter, ERRg transactivation;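 also: hits increase reporter signal over DMSO so potencies reflect activators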
# How it was run: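 Exogenous NR-Gal4 chimera activity was assessed in HepG2 cells bearing transfected GAL4-UAS reporters. After 24 h dosing, total RNA underwent RT-PCR, fluorescent primer extension and HpaI digestion before capillary electrophoresis, with gain of signal scored against DMSO.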
# [18] = ATG_VDRE_CIS: Attagene CIS-FACTORIAL HepG2 Assay for human Vitamin D Receptor Element (VDRE) (AID 2282968; active = hit-call score of the fitted dose curve at least 0.9, where 1 is the maximum; inactive = score below 0.9); settings: HepG2 VDRE cis-reporter transcription, actives raise or lower the signal
# How it was run: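 Transient MRTU transfection of HepG2, 24 h compound exposure. Readout: reporter transcripts via RT-PCR and capillary electrophoresis, fluorescence. Bidirectional fit vs DMSO.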
# [19] = ATG_M_06_TRANS: Attagene TRANS-FACTORIAL HepG2 Assay for M06 Transcription Factor (Internal Marker) (AID 2282983); settings: HepG2 Attagene TRANS M06 internal marker reporter
# How it was run: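 Human liver HepG2 cells bearing transiently transfected chimeric NR-GAL4 reporter units were treated with chemicals for 24 h. Total RNA was reverse-transcribed, reporter sequences amplified and labelled, then quantified by capillary electrophoresis. Activity was fitted upward relative to DMSO.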
# [20] = biological target: Nuclear receptor subfamily 1 group I member 3 (Homo sapiens) (UniProt Q14994); experiment: ATG_CAR_TRANS: Attagene TRANS-FACTORIAL HepG2 Assay for human Constitutive Androstane Receptor (CAR) (AID 2282969); settings: HepG2 Attagene TRANS-FACTORIAL CAR reporter;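 also: activators raise reporter mRNA above DMSO so AC50 marks induction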
# How it was run: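 Transiently transfected HepG2, multiplex TRANS reporters (CAR-Gal4 chimera driving GAL4-UAS reporter). 24 h dosing. Readout: reporter transcript by RT-PCR + capillary electrophoresis, fluorescence intensity; positive direction vs DMSO.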
# Sequence of Oxysterols receptor LXR-alpha (Homo sapiens) (Q13133 whole entry, looked up): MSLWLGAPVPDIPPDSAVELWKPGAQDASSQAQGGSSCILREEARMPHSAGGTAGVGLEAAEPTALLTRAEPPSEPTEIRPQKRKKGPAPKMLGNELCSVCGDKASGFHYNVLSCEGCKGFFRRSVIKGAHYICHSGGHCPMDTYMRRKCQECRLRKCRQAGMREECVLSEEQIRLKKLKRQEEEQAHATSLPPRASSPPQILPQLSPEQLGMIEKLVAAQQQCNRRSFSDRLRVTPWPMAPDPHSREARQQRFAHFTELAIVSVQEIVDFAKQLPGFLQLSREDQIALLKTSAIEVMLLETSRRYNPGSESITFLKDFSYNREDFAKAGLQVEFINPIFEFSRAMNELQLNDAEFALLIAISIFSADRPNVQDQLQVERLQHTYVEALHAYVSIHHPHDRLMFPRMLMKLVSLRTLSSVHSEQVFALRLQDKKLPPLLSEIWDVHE
# Sequence of Oxysterols receptor LXR-beta (Homo sapiens) (P55055 whole entry, looked up, the tested form may be a part): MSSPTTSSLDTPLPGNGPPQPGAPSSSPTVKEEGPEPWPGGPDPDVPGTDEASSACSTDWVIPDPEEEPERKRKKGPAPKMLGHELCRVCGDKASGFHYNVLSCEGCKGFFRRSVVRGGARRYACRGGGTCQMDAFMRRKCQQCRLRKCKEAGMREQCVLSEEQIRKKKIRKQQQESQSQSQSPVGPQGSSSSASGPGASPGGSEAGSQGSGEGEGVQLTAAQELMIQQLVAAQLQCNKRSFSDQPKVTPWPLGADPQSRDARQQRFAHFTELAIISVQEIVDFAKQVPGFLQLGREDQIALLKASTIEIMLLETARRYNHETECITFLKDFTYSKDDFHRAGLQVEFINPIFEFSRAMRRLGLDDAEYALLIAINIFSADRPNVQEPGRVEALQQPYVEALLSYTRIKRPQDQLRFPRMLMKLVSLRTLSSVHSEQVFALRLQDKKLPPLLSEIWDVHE
# Sequence of Bile acid receptor (Homo sapiens) (Q96RI1 whole entry, looked up, the tested form may be a part): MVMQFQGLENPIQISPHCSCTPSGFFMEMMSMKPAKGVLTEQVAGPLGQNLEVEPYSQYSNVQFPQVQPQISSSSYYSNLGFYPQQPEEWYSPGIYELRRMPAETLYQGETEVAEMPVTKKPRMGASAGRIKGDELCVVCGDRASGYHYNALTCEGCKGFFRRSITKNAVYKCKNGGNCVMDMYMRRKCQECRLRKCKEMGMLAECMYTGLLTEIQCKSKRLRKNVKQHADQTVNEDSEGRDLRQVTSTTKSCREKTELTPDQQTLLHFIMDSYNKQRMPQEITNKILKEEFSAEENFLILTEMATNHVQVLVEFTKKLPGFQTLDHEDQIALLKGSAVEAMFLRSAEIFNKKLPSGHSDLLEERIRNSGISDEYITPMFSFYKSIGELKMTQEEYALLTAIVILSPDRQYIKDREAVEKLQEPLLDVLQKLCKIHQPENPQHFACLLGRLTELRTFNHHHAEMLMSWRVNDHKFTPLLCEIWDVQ
# Sequence of Hepatocyte nuclear factor 4-alpha (Homo sapiens) (P41235 whole entry, looked up): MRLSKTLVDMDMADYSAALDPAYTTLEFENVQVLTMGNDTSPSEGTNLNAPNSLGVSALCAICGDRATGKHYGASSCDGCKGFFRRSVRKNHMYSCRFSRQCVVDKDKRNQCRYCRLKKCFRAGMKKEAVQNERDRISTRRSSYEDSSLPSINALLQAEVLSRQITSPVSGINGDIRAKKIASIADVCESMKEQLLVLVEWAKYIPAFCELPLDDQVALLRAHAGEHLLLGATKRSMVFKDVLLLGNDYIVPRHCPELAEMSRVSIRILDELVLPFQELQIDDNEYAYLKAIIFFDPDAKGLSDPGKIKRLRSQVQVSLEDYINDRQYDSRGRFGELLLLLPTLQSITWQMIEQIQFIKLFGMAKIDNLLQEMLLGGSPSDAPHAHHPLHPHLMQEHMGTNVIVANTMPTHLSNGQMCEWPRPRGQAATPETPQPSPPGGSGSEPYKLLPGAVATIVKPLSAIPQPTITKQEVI
# Sequence of Glucocorticoid receptor (Homo sapiens) (P04150 whole entry, looked up, the tested form may be a part): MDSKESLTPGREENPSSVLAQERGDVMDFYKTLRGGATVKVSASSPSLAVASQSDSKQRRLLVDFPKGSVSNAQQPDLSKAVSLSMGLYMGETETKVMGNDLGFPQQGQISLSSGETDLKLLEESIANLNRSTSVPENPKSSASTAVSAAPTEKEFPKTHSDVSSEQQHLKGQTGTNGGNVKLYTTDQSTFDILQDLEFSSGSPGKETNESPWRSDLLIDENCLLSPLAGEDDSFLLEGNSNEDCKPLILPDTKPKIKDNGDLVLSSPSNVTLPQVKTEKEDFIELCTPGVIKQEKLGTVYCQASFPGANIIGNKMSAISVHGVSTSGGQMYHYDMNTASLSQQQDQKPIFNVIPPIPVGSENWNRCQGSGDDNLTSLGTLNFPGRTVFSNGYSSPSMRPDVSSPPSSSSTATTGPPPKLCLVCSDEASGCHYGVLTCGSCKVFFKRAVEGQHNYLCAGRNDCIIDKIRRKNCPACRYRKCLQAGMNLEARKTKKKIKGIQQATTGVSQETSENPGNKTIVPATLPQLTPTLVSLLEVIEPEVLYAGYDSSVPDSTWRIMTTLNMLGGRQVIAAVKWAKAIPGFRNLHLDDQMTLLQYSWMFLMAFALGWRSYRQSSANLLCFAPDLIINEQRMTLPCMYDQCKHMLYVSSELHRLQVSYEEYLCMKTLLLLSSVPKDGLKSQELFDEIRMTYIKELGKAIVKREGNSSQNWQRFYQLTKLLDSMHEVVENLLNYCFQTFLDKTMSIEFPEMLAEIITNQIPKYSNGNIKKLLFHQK
# Sequence of Estrogen receptor (Homo sapiens) (P03372 whole entry, looked up, the tested form may be a part): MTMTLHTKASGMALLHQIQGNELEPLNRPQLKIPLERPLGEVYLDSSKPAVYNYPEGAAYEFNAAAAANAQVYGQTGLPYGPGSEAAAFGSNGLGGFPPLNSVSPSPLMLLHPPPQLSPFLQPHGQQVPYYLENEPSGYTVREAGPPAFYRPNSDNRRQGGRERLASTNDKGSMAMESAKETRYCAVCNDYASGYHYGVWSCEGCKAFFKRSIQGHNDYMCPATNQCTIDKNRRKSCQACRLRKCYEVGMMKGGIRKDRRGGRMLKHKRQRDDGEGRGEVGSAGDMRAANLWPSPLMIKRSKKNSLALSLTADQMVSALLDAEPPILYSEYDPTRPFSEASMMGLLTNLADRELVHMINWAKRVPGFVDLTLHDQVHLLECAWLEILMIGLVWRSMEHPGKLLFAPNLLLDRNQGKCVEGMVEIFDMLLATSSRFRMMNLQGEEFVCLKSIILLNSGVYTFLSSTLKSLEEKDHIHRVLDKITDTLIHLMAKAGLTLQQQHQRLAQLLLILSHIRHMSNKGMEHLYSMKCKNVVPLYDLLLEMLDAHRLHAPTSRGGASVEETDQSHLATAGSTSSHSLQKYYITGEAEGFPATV
# Sequence of Nuclear receptor subfamily 4 group A member 2 (Homo sapiens) (P43354 whole entry, looked up, the tested form may be a part): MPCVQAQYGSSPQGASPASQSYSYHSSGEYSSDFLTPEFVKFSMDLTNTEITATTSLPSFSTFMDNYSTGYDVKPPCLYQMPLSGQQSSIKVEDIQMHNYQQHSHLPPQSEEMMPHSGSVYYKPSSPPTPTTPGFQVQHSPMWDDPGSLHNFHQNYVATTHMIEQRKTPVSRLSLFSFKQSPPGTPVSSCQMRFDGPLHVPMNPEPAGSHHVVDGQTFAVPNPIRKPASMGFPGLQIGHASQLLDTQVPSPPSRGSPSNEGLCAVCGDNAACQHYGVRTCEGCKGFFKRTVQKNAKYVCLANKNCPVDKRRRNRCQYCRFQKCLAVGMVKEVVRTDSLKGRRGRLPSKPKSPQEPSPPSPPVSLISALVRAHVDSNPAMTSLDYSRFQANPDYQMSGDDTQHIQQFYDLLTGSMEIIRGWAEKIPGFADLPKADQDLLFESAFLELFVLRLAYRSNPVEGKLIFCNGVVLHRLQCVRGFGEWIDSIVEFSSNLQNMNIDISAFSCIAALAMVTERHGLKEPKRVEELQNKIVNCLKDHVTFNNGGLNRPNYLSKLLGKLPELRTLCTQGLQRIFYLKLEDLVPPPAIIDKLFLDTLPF
# Sequence of X-box-binding protein 1 (Homo sapiens) (P17861 whole entry, looked up): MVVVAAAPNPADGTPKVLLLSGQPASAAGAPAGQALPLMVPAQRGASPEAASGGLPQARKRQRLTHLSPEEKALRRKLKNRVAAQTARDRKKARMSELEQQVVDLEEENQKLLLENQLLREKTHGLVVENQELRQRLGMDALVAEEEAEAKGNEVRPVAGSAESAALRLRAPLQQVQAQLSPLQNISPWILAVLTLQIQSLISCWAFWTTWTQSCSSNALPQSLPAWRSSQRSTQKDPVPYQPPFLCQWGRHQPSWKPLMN
# Sequence of Transcriptional activator Myb (Homo sapiens) (P10242 whole entry, looked up): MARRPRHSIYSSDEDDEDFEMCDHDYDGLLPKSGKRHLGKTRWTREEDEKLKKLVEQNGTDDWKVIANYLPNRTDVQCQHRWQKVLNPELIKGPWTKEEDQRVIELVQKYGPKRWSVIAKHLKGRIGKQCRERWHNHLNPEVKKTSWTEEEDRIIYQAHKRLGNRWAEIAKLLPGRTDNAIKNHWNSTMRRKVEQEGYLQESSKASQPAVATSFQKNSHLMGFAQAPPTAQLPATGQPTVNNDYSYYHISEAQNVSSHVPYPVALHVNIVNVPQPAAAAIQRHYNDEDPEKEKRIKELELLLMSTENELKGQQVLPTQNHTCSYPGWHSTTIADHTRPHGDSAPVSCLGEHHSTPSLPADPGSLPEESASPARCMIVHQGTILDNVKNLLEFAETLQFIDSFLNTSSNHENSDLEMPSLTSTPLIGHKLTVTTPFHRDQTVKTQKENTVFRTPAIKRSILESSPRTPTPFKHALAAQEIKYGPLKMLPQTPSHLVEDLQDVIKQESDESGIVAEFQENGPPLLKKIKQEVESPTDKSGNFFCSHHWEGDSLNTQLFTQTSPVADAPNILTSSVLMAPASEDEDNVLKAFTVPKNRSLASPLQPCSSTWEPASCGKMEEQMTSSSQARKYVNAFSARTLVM
smiles,measurement,setting,value
CCNc1nc(NC(C)(C)C)nc(OC)n1,outcome,[1],inactive
same,outcome,[2],inactive
same,outcome,[3],inactive
same,outcome,[4],inactive
same,outcome,[5],inactive
same,outcome,[6],inactive
same,outcome,[7],inactive
same,outcome,[8],inactive
same,outcome,[9],inactive
same,outcome,[10],inactive
same,outcome,[11],inactive
C=CC(C)(O)CC/C=C(\C)CC (configuration not stated),outcome,[1],inactive
same,outcome,[2],inactive
same,outcome,[3],inactive
same,AC50,[4],30.3 µM (active)
same,outcome,[5],inactive
same,outcome,[6],inactive
same,outcome,[8],inactive
same,outcome,[12],inactive
same,outcome,[10],inactive
same,outcome,[13],inactive
same,outcome,[11],inactive
c1ccc2c(c1)[nH]c1ccccc12,outcome,[1],inactive
same,outcome,[2],inactive
same,outcome,[3],inactive
same,outcome,[4],inactive
same,outcome,[5],inactive
same,outcome,[6],inactive
same,outcome,[7],inactive
same,outcome,[10],inactive
same,outcome,[14],inactive
same,outcome,[13],inactive
same,outcome,[15],inactive
same,outcome,[11],inactive
COc1cc(C)ccc1O,outcome,[1],inactive
same,outcome,[2],inactive
same,outcome,[3],inactive
same,outcome,[4],inactive
same,outcome,[5],inactive
same,outcome,[7],inactive
same,outcome,[12],inactive
same,outcome,[10],inactive
same,outcome,[13],inactive
same,outcome,[11],inactive
CO[Si](CCCS)(OC)OC,outcome,[1],inactive
same,outcome,[2],inactive
same,outcome,[3],inactive
same,outcome,[4],inactive
same,outcome,[5],inactive
same,outcome,[7],inactive
same,outcome,[14],inactive
same,outcome,[13],inactive
same,outcome,[15],inactive
CCC(=O)C1CC(C(C)C)CC=C1C (configuration not stated),outcome,[1],inactive
same,outcome,[2],inactive
same,outcome,[3],inactive
same,outcome,[4],inactive
same,outcome,[16],inactive
same,outcome,[5],inactive
same,outcome,[17],inactive
same,outcome,[8],inactive
same,outcome,[12],inactive
same,outcome,[11],inactive
C=CC(C)(CCC=C(C)C)OC(=O)C=Cc1ccccc1 (configuration not stated),outcome,[1],inactive
same,outcome,[2],inactive
same,outcome,[18],inactive
same,AC50,[4],7.3 µM (active)
same,outcome,[5],inactive
same,outcome,[9],inactive
same,outcome,[10],inactive
same,outcome,[19],inactive
same,outcome,[11],inactive
C=C(C)C1CC=C(C)CC1 (configuration not stated),outcome,[1],inactive
same,outcome,[2],inactive
same,outcome,[20],inactive
same,outcome,[4],inactive
same,outcome,[5],inactive
same,outcome,[7],inactive
same,outcome,[12],inactive
same,outcome,[10],inactive
same,outcome,[19],inactive
same,outcome,[15],inactive
CN(C)Cc1cc(CN(C)C)c(O)c(CN(C)C)c1,outcome,[1],inactive
same,outcome,[2],inactive
same,outcome,[3],inactive
same,outcome,[4],inactive
same,outcome,[5],inactive
same,outcome,[14],inactive
same,outcome,[19],inactive
same,outcome,[15],inactive
same,outcome,[11],inactive
O=c1c(O)c(-c2ccc(O)cc2O)oc2cc(O)cc(O)c12,outcome,[1],inactive
same,outcome,[2],inactive
same,outcome,[18],inactive
same,outcome,[20],inactive
same,AC50,[4],59.4 µM (active)
same,outcome,[5],inactive
same,outcome,[8],inactive
same,outcome,[12],inactive
same,outcome,[10],inactive
same,outcome,[14],inactive
same,outcome,[13],inactive
same,outcome,[15],inactive
same,outcome,[11],inactive
C=C(C)C(=O)OCCOC(=O)C(=C)C,outcome,[1],inactive
same,outcome,[2],inactive
same,outcome,[4],inactive
same,outcome,[16],inactive
same,outcome,[5],inactive
same,outcome,[7],inactive
same,outcome,[14],inactive
same,outcome,[19],inactive
same,outcome,[13],inactive
same,outcome,[11],inactive
CC(C)C(=O)OCCc1ccccc1,outcome,[1],inactive
same,outcome,[2],inactive
same,outcome,[18],inactive
same,outcome,[4],inactive
same,outcome,[5],inactive
same,outcome,[6],inactive
same,outcome,[7],inactive
same,outcome,[9],inactive
same,outcome,[12],inactive
same,outcome,[10],inactive
same,outcome,[19],inactive
same,outcome,[13],inactive
same,outcome,[15],inactive

# Reference: PubChem BioAssay (EPA / NIEHS)
